# Reference: PubChem BioAssay (NCATS)
# Results filed as inconclusive are left out. Where a call stands in place of a potency, no number is given. Values without a mark were called inactive. Calls of active or inactive are those of the source. Calls follow the shape of the dose curve; as a rule, active = well fitted curve in the direction sought with a large enough effect; inconclusive = small, poorly fitted or top-dose-only effect, or another doubt; inactive = no such curve, though single readings can be large; an effect the other way counts as inactive or inconclusive.
# Key:
# UISO = test: qHTS assay to identify novel small-molecules to repurpose for Merkel cell carcinoma treatment (AID 1296009); conditions: MCC and control cell lines, CellTiter-Glo viability, 72 h; series mostly up to 46 µM; also: nearly all actives have a fitted effect of over 60% in size
# In short: (§1)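 Viability readout: ATP luminescence (CellTiter-Glo) after 72 hr drug exposure at 37 degree celsius. Dose-response format was 8 points for NPC and 11 points for MIPE; data normalized to in-plate controls.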
# WaGa = test: as above; conditions: MCC and control cell lines, CellTiter-Glo viability, 72 h; series mostly up to 46 µM
# In short: as §1
# C33A = test: Primary qHTS to identify gynecologic anti-cancer compounds using libraries of approved drugs and bioactive compounds (AID 1345084); conditions: Gynecologic cancer cell panel viability, ATPlite luminescence, 48 h; series mostly up to 57.5 µM; also: nearly all actives have a fitted effect of over 55% in size
# In short: (§2)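 Measured: luminescence after ATPlite addition (15 min, RT). Exposure: 48 h, 37 C, 5% CO2.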
# CAOV3 = test: as above; conditions: Gynecologic cancer cell panel viability, ATPlite luminescence, 48 h; series mostly up to 57.5 µM
# In short: as §2
# CASKI = test: as above; conditions: Gynecologic cancer cell panel viability, ATPlite luminescence, 48 h; series mostly up to 57.5 µM
# In short: as §2
# Es-2 = test: as above; conditions: Gynecologic cancer cell panel viability, ATPlite luminescence, 48 h; series mostly up to 57.5 µM
# In short: as §2
# HeLa = test: as above; conditions: Gynecologic cancer cell panel viability, ATPlite luminescence, 48 h; series mostly up to 57.5 µM
# In short: as §2
# Hek293T = test: as above; conditions: Gynecologic cancer cell panel viability, ATPlite luminescence, 48 h, control line for the selectivity index; series mostly up to 57.5 µM
# In short: as §2
# JEG-3 = test: as above; conditions: Gynecologic cancer cell panel viability, ATPlite luminescence, 48 h; series mostly up to 57.5 µM
# In short: as §2
# OV90 = test: as above; conditions: Gynecologic cancer cell panel viability, ATPlite luminescence, 48 h; series mostly up to 57.5 µM
# In short: as §2
# PA-1 = test: as above; conditions: Gynecologic cancer cell panel viability, ATPlite luminescence, 48 h; series mostly up to 57.5 µM
# In short: as §2
# SKOV3 = test: as above; conditions: Gynecologic cancer cell panel viability, ATPlite luminescence, 48 h; series mostly up to 57.5 µM
# In short: as §2
# Tov-21-G = test: as above; conditions: Gynecologic cancer cell panel viability, ATPlite luminescence, 48 h; series mostly up to 57.5 µM
# In short: as §2
# Tov112D = test: as above; conditions: Gynecologic cancer cell panel viability, ATPlite luminescence, 48 h; series mostly up to 57.5 µM
# In short: as §2
# [1] = Drug repurposing screens with cells derived from glioblastoma tumor samples (AID 1345199); conditions: GBM patient neurospheres viability, ATP luminescence, 48 h; also: nearly all actives have a fitted effect of over 40% in size; also: potency is read from the fitted curve at half-maximal effect
# In short: (§3)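 Primary testing used CD133+ neurospheres from four GBM patients, seven concentrations, 48 h exposure and ATP-based viability; confirmation added three slower-growing patient lines.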
# astro = test: as above; conditions: viability, ATP luminescence, 48 h; series mostly up to 45.9 µM
# In short: as §3
# [2] = at 45.9 µM (top of the series), tumour line B
# [3] = at 45.9 µM (top of the series), tumour line D
# [4] = at 46 µM (top of the series), tumour line A
# [5] = at 46.1 µM (top of the series), tumour line C
compound,measurement,setting,value
OCC(O)CS (stereo not drawn),outcome,UISO,inactive
same,outcome,WaGa,inactive
same,outcome,C33A,inactive
same,outcome,CAOV3,inactive
same,outcome,CASKI,inactive
same,outcome,Es-2,inactive
same,outcome,HeLa,inactive
same,outcome,Hek293T,inactive
same,outcome,JEG-3,inactive
same,Potency,OV90,inactive
same,outcome,PA-1,inactive
same,outcome,SKOV3,inactive
same,outcome,Tov-21-G,inactive
same,outcome,Tov112D,inactive
same,"activity, negative = cell killing",[1]; [2],-7.05%
same,"activity, negative = cell killing",[1]; [3],-1.81%
same,"activity, negative = cell killing",[1]; [4],-9.33%
same,"activity, negative = cell killing",[1]; [5],-1.31%
same,outcome,astro,inactive
CC(=O)Oc1cccc(C)c1,outcome,UISO,inactive
same,outcome,WaGa,inactive
same,outcome,C33A,inactive
same,outcome,CAOV3,inactive
same,outcome,CASKI,inactive
same,outcome,Es-2,inactive
same,outcome,HeLa,inactive
same,outcome,Hek293T,inactive
same,outcome,JEG-3,inactive
same,Potency,OV90,inactive
same,outcome,PA-1,inactive
same,outcome,SKOV3,inactive
same,outcome,Tov-21-G,inactive
same,outcome,Tov112D,inactive
same,"activity, negative = cell killing",[1]; [2],-2.63%
same,"activity, negative = cell killing",[1]; [3],-6.87%
same,"activity, negative = cell killing",[1]; [4],-17.9%
same,"activity, negative = cell killing",[1]; [5],-0.258%
same,outcome,astro,inactive
COc1ccc(C(=O)NCc2ccc(OCCN(C)C)cc2)cc1OC,outcome,UISO,inactive
same,outcome,WaGa,inactive
same,outcome,C33A,inactive
same,outcome,CAOV3,inactive
same,outcome,CASKI,inactive
same,outcome,Es-2,inactive
same,outcome,HeLa,inactive
same,outcome,Hek293T,inactive
same,outcome,JEG-3,inactive
same,Potency,OV90,inactive
same,outcome,PA-1,inactive
same,outcome,SKOV3,inactive
same,outcome,Tov-21-G,inactive
same,outcome,Tov112D,inactive
same,"activity, negative = cell killing",[1]; [2],-21.3%
same,"activity, negative = cell killing",[1]; [3],-4.36%
CCCCCC(C)N (stereo not drawn),outcome,UISO,inactive
same,outcome,WaGa,inactive
same,outcome,C33A,inactive
same,outcome,CAOV3,inactive
same,outcome,CASKI,inactive
same,outcome,Es-2,inactive
same,outcome,HeLa,inactive
same,outcome,Hek293T,inactive
same,outcome,JEG-3,inactive
same,Potency,OV90,inactive
same,outcome,PA-1,inactive
same,outcome,SKOV3,inactive
same,outcome,Tov-21-G,inactive
same,outcome,Tov112D,inactive
same,"activity, negative = cell killing",[1]; [2],-17%
same,"activity, negative = cell killing",[1]; [3],-7.45%
same,"activity, negative = cell killing",[1]; [4],-32%
same,"activity, negative = cell killing",[1]; [5],-13.3%
same,outcome,astro,inactive
CCCCCCCCCCOc1cc2c(=O)c(C(=O)OCC)c[nH]c2cc1OCC,"activity change, negative = cytotoxicity",UISO,13.6% [at 4.84 µM]
same,"activity change, negative = cytotoxicity",WaGa,-1.72% [at 4.84 µM]
same,"activity change, negative = cytotoxicity",C33A,1.85% [at 6.55 µM]
same,"activity change, negative = cytotoxicity",CAOV3,22.4% [at 6.55 µM]
same,"activity change, negative = cytotoxicity",CASKI,19.5% [at 6.55 µM]
same,"activity change, negative = cytotoxicity",Es-2,-0.35% [at 6.55 µM]
same,"activity change, negative = cytotoxicity",HeLa,-1.47% [at 6.55 µM]
same,"activity change, negative = cytotoxicity",Hek293T,4.2% [at 6.55 µM]
same,"activity change, negative = cytotoxicity",JEG-3,6.94% [at 6.55 µM]
same,"activity change, negative = cytotoxicity",OV90,-2.35% [at 6.55 µM]
same,"activity change, negative = cytotoxicity",PA-1,-2.19% [at 6.55 µM]
same,"activity change, negative = cytotoxicity",SKOV3,0.739% [at 6.55 µM]
same,"activity change, negative = cytotoxicity",Tov-21-G,1.05% [at 6.55 µM]
same,"activity change, negative = cytotoxicity",Tov112D,-6.94% [at 6.55 µM]
same,"activity, negative = cell killing",[1]; [2],2.17%
same,"activity, negative = cell killing",[1]; [3],-20.1%
same,"activity, negative = cell killing",[1]; [5],-26.1%
COc1ccccc1OC(=O)Oc1ccccc1OC,outcome,UISO,inactive
same,outcome,WaGa,inactive
same,outcome,C33A,inactive
same,outcome,CAOV3,inactive
same,outcome,CASKI,inactive
same,outcome,Es-2,inactive
same,outcome,HeLa,inactive
same,outcome,Hek293T,inactive
same,outcome,JEG-3,inactive
same,Potency,OV90,inactive
same,outcome,PA-1,inactive
same,outcome,SKOV3,inactive
same,outcome,Tov-21-G,inactive
same,outcome,Tov112D,inactive
same,"activity, negative = cell killing",[1]; [2],-6.75%
same,"activity, negative = cell killing",[1]; [3],-3.45%
same,"activity, negative = cell killing",[1]; [4],-34.8%
same,"activity, negative = cell killing",[1]; [5],-5.39%
CN1C[C@@H]2C[C@H]1CN2c1cc2c(cc1F)c(=O)c(C(=O)O)cn2C1CC1,outcome,UISO,inactive
same,outcome,WaGa,inactive
same,outcome,C33A,inactive
same,outcome,CAOV3,inactive
same,outcome,CASKI,inactive
same,outcome,Es-2,inactive
same,outcome,HeLa,inactive
same,outcome,Hek293T,inactive
same,outcome,JEG-3,inactive
same,Potency,OV90,inactive
same,outcome,PA-1,inactive
same,outcome,SKOV3,inactive
same,outcome,Tov-21-G,inactive
same,outcome,Tov112D,inactive
same,"activity, negative = cell killing",[1]; [2],4.99%
same,"activity, negative = cell killing",[1]; [3],-9.88%
same,"activity, negative = cell killing",[1]; [4],-19.7%
same,"activity, negative = cell killing",[1]; [5],3.73%
same,outcome,astro,inactive
Cc1ccc(S(=O)(=O)NC(=O)NC2CCCCCCC2)cc1,outcome,UISO,inactive
same,outcome,WaGa,inactive
same,outcome,C33A,inactive
same,outcome,CAOV3,inactive
same,outcome,CASKI,inactive
same,outcome,Es-2,inactive
same,outcome,HeLa,inactive
same,outcome,Hek293T,inactive
same,outcome,JEG-3,inactive
same,Potency,OV90,inactive
same,outcome,PA-1,inactive
same,outcome,SKOV3,inactive
same,outcome,Tov-21-G,inactive
same,outcome,Tov112D,inactive
same,"activity, negative = cell killing",[1]; [2],-4.76%
same,"activity, negative = cell killing",[1]; [3],3.34%
same,"activity, negative = cell killing",[1]; [4],-27.8%
CC(=O)NCc1c(I)c(NC(C)=O)c(I)c(C(=O)O)c1I,outcome,UISO,inactive
same,outcome,WaGa,inactive
same,outcome,C33A,inactive
same,outcome,CAOV3,inactive
same,outcome,CASKI,inactive
same,outcome,Es-2,inactive
same,outcome,HeLa,inactive
same,outcome,Hek293T,inactive
same,outcome,JEG-3,inactive
same,Potency,OV90,inactive
same,outcome,PA-1,inactive
same,outcome,SKOV3,inactive
same,outcome,Tov-21-G,inactive
same,outcome,Tov112D,inactive
same,"activity, negative = cell killing",[1]; [2],-9.68%
same,"activity, negative = cell killing",[1]; [3],-11.6%
same,"activity, negative = cell killing",[1]; [4],-20.1%
same,"activity, negative = cell killing",[1]; [5],-11.1%
same,outcome,astro,inactive
NC(=O)CC[C@@H](N)C(=O)O,outcome,UISO,inactive
same,outcome,WaGa,inactive
same,outcome,C33A,inactive
same,outcome,CAOV3,inactive
same,outcome,CASKI,inactive
same,outcome,Es-2,inactive
same,outcome,HeLa,inactive
same,outcome,Hek293T,inactive
same,outcome,JEG-3,inactive
same,Potency,OV90,inactive
same,outcome,PA-1,inactive
same,outcome,SKOV3,inactive
same,outcome,Tov-21-G,inactive
same,outcome,Tov112D,inactive
same,"activity, negative = cell killing",[1]; [2],-5.88%
same,"activity, negative = cell killing",[1]; [3],12.3%
same,"activity, negative = cell killing",[1]; [4],4.73%
same,"activity, negative = cell killing",[1]; [5],1.46%
same,outcome,astro,inactive
CCOc1cc(NC(C)=O)ccc1C(=O)OC,outcome,UISO,inactive
same,outcome,WaGa,inactive
same,outcome,C33A,inactive
same,outcome,CAOV3,inactive
same,outcome,CASKI,inactive
same,outcome,Es-2,inactive
same,outcome,HeLa,inactive
same,outcome,Hek293T,inactive
same,outcome,JEG-3,inactive
same,Potency,OV90,inactive
same,outcome,PA-1,inactive
same,outcome,SKOV3,inactive
same,outcome,Tov-21-G,inactive
same,outcome,Tov112D,inactive
same,"activity, negative = cell killing",[1]; [2],-7.75%
same,"activity, negative = cell killing",[1]; [3],-29.2%
same,"activity, negative = cell killing",[1]; [4],-29.3%
same,"activity, negative = cell killing",[1]; [5],2.82%
same,outcome,astro,inactive
CCCCCCCCCCC(CO)CCCCCCCC (stereo not drawn),outcome,UISO,inactive
same,outcome,WaGa,inactive
same,outcome,C33A,inactive
same,outcome,CAOV3,inactive
same,outcome,CASKI,inactive
same,outcome,Es-2,inactive
same,outcome,HeLa,inactive
same,outcome,Hek293T,inactive
same,outcome,JEG-3,inactive
same,Potency,OV90,inactive
same,outcome,PA-1,inactive
same,outcome,SKOV3,inactive
same,outcome,Tov-21-G,inactive
same,outcome,Tov112D,inactive
same,"activity, negative = cell killing",[1]; [2],-11.9%
same,"activity, negative = cell killing",[1]; [3],-0.979%
same,"activity, negative = cell killing",[1]; [5],14%
same,Potency,[1]; tumour line A,25.1 µM (active)
CCN(CC)CCOC(=O)C(c1ccccc1)c1ccccc1,outcome,UISO,inactive
same,outcome,WaGa,inactive
same,outcome,C33A,inactive
same,outcome,CAOV3,inactive
same,outcome,CASKI,inactive
same,outcome,Es-2,inactive
same,outcome,HeLa,inactive
same,outcome,Hek293T,inactive
same,outcome,JEG-3,inactive
same,Potency,OV90,inactive
same,outcome,PA-1,inactive
same,outcome,SKOV3,inactive
same,outcome,Tov-21-G,inactive
same,outcome,Tov112D,inactive
same,"activity, negative = cell killing",[1]; [2],-13.3%
same,"activity, negative = cell killing",[1]; [3],-3.55%
same,"activity, negative = cell killing",[1]; [4],-25.1%
same,"activity, negative = cell killing",[1]; [5],-20.1%
same,outcome,astro,inactive
